Rows were chosen to be rich in hits. Some 3% of all compounds tested hit in one or more screens of this group.
PAFAH1B2 FP inh: blocks human PAF acetylhydrolase 1b catalytic subunit 2; P68402; recombinant PAFAH1B2, FP-rhodamine activity probe, fluorescence polarization; inhibition, % at 3.39 µM; 340,000 compounds, 1.2% hits; AID 492953;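 active means inhibition above the mean of all tested compounds plus 3 SD, cut at about 24% in these data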;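 further: 0% = enzyme with DMSO and 100% = wells lacking PAFAH1B2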
PAFAH2 inh: inhibitors of human PAFAH2. Q99487. recombinant PAFAH2, FP-rhodamine activity probe, fluorescence polarization. inhibition, % at 3.39 µM. 340,000 compounds, 0.99% hits;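 active means inhibition above the mean over all tested compounds plus 3 SD, cut at about 30% in these data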;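 further: inhibitors block probe labeling of enzyme so polarization drops; 0% = enzyme with DMSO and 100% = wells lacking PAFAH2 protein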
PP5 inh: PP5 (human) phosphatase inhibition; AID 1987; inhibition, % at 6.7 µM; purified PP5c, OMFP substrate fluorescence; P53041; 320,000 compounds, 0.18% hits;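 active means inhibition above the campaign's mean inhibition across all tested compounds plus 3 SD, cut at about 9.5% in these data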;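 further: 0% = DMSO only and 100% = 100 µM cantharidin control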
CTSL1 counter: counter-screen for PFM18AAP inhibitors: inhibitors of F. hepatica cathepsin L1; inhibition, % at 5.96 µM; AID 1906; recombinant F. hepatica cathepsin L1, Z-Leu-Arg-MCA fluorescence; 300,000 compounds, 0.49% hits;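 active means inhibition above the mean of all tested compounds plus 3 SD, set per screening campaign, cut at about 17% in these data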;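 further: 0% = plate median of test compound wells and 100% = 1 µM Z-Phe-Ala-diazomethylketone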
PAFAH1B3 inh: inhibitors of human PAFAH1B3. Q15102. recombinant PAFAH1B3, FP-rhodamine probe, fluorescence polarization. inhibition, % at 3.39 µM. 340,000 compounds, 0.28% hits;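 active means inhibition above the screen-wide average of all tested compounds plus 3 SD, cut at about 25% in these data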;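 further: 0% = enzyme with DMSO only and 100% = wells lacking PAFAH1B3 protein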
pPAFAH FP inh: inhibitors of human plasma PAF acetylhydrolase (pPAFAH). Q13093. recombinant pPAFAH, FP-rhodamine probe fluorescence polarization. inhibition, % at 3.39 µM. 330,000 compounds, 1.5% hits. AID 463082;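 active means inhibition above the mean inhibition across the screen plus 3 SD, cut at about 25% in these data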;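 further: inhibitors block binding of the rhodamine activity-based probe so polarization drops; 0% = enzyme with DMSO and 100% = wells lacking pPAFAH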
Target sequence (Q13093 whole entry, looked up): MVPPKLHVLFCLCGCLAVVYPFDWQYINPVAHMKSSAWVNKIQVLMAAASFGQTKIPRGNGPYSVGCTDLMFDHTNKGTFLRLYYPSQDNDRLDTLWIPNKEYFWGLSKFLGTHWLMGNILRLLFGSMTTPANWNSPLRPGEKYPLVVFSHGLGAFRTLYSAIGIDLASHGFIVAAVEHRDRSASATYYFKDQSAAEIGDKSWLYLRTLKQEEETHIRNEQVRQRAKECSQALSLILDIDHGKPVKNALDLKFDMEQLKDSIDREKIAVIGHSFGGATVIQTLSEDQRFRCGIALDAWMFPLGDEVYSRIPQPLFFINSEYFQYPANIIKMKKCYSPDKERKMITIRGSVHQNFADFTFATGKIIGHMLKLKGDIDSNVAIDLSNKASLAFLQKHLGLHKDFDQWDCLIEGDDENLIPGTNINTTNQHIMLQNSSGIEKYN
PAFAH2 FP conf: confirmation of human PAFAH2 inhibitors | shares compounds with PAFAH2 inh | inhibition, % at 3.39 µM | recombinant PAFAH2, FP-rhodamine activity probe, fluorescence polarization | 2,300 compounds, 65% hits | AID 493030;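 active means mean inhibition over three repeats above a set limit taken from the earlier primary screen, cut at about 30% in these data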;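 further: inhibitor blocks binding of rhodamine activity probe so polarization falls; 0% = enzyme with DMSO and 100% = wells lacking PAFAH2 protein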
Numbers without * were called inactive; nt = no result given.

SMILES	PAFAH1B2 FP inh	PAFAH2 inh	PP5 inh	CTSL1 counter	PAFAH1B3 inh	pPAFAH FP inh	PAFAH2 FP conf
CCc1ccc(NC(=O)c2noc3c2CCC3)cc1	8	31*	2	3	4	12	10
Cc1ccc(SCC(=O)OCC(=O)Nc2ccc3[nH]c(=O)[nH]c3c2)cc1C	2	1	-2	0	6	0	nt
COc1ccc(CCNC(=O)COC(=O)/C=C/c2cc(OC)ccc2OC)cc1	9	32*	nt	nt	2	3	16
COc1ccccc1CNC(=O)COC(=O)c1ccc(Cl)c(N)c1	-1	33*	-1	-4	1	16	35*
O=C(N/C(=C\c1ccco1)C(=O)N1CCCC1CO)c1ccccc1 (configuration not stated)	2	2	0	3	9	2	nt
O=C(NC1(Cc2ccccc2)CCN(CCCc2ccccc2)C1=O)c1ccccc1 (configuration not stated)	-1	2	2	nt	9	4	nt
CC1=C(C(=O)Nc2ccc(CC(=O)NCc3ccccc3C)cc2)SCCO1	5	-1	1	1	4	16	nt
COc1ccc(N2CC(C(=O)Nc3ccc(S(=O)(=O)Nc4nccs4)cc3)CC2=O)c(OC)c1 (configuration not stated)	-2	4	0	nt	8	5	nt
O=C(COC(=O)/C=C/c1ccc(OC(F)F)cc1)Nc1cccc(S(=O)(=O)N2CCCC2)c1	-5	34*	2	-4	-13	3	37*
Cc1nn(-c2ccccc2)c(C)c1/C=C/C(=O)OCC(=O)Nc1ncc(C(F)(F)F)cc1Cl	-1	45*	0	-4	2	2	35*
COc1ccc(/C=N/Nc2ccc(C(=O)O)cc2)cc1Br	8	6	0	7	9	10	nt
Cc1nn(C2CCS(=O)(=O)C2)c(Cl)c1/C=C/C(=O)OCC(=O)Nc1ccccc1OC(F)F (configuration not stated)	4	50*	4	-10	-3	0	43*
O=C(Cc1ccccc1F)NNC(=O)c1ccncc1	7	1	0	1	4	2	nt
COc1cc(C(C)=O)ccc1COc1ccc(C(=O)OCC(=O)NC(C)(C)C)cc1OC	-2	74*	-1	3	-3	20	79*
CCC(=O)Nc1ccc(C(=O)NNC(=O)C2CCCCC2)cc1	4	1	nt	nt	1	nt	nt
Cc1cc(C)c2c3c(sc2n1)C(=O)N(c1ccccc1C)CC(=O)N3	3	6	-2	-2	14	1	nt
COc1cccc(C(=O)OCn2nnc3ccccc3c2=O)c1OC	0	50*	4	0	-3	9	45*
COC(=O)c1sc(NC(=O)CN2CCN(c3cccc(Cl)c3)CC2)c(C(=O)OC)c1C	2	0	nt	nt	6	nt	nt
O=C(CCc1[nH]c2ccccc2c1Sc1ccccc1)NCCO	3	37*	0	2	-1	2	27
O=C(COC(=O)c1ccccc1F)NC1CCCC1	3	64*	1	-5	4	16	60*
CCCOc1c(Br)cc(C(=O)OCc2cc(=O)n3ccsc3n2)cc1OC	4	5	nt	nt	16	nt	nt
O=C(OCn1nnc2ccccc2c1=O)c1ccc(O)cc1	5	33*	-2	-3	7	0	19
O=C(C[C@H]1C/C=C\C[C@H](Cc2ccc(F)cc2)C(=O)OC[C@@H]2CCCN2C1=O)N[C@H](CO)Cc1ccccc1	7	1	nt	nt	5	0	nt
O=C(Cc1ccc(-c2ccccc2)cc1)Nc1ncccc1O	2	32*	-2	3	1	21	24
COc1cc(NC(=O)c2ccc3c(c2)OCO3)c2ncccc2c1	5	4	8	1	0	-2	nt
O=C1N(c2ccc3c(c2)OCCO3)C(c2ccccc2)C1(F)F (configuration not stated)	0	101*	2	-3	2	2	-3
CC1CCCCC12NC(=O)N(CC(=O)NNC(=O)c1ccc(Br)cc1)C2=O (configuration not stated)	2	-9	nt	nt	-1	0	nt
